According to PubChem BioAssay AID651702 (NMMLSC, 2012):
Among all 360,000 compounds or so, about 2,400 (0.67%) were called active.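 Rule for the calls: active = inhibition above about 55% (limit read from the data); inconclusive = no clear call, values can overlap the other calls; inactive = the rest.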 Only a selection was taken, and actives are over-represented in it overall.

Assay: LAMP-1 surface exposure blockers, TALL-104 cells – cell-based, flow cytometry, MLPCN library, primary screen (AID 651702)
Conditions: TALL-104 LAMP-1 surface exposure, at 10 µM, stronger effect = higher value, cells stimulated with thapsigargin and PMA

Row | Structure (SMILES) | inhibition
1 | Cc1nc2nc(SCC(=O)c3ccccc3)[nH]c2cc1Br | -2.1% (inactive)
2 | COc1ccc(CCNC(=O)CN(c2ccccc2)S(C)(=O)=O)cc1 | 10.8% (inactive)
3 | NS(=O)(=O)c1ccc(-c2ccc(/C=C3\SC(=O)NC3=O)o2)cc1 | -14.3% (inactive)
4 | COc1ccc(-c2c(C#Cc3ccccc3)c3ccccc3n2C)cc1 | -3.3% (inactive)
5 | CC(=O)NC(c1ccccc1)c1nc(-c2cccc(C(C)C)c2)cs1 (stereo not drawn) | -1.9% (inactive)
6 | COC(=O)[C@@]12CCCN1[C@H](c1ccc(-c3ccc(F)cc3)c(OC)c1)[C@H]1C(=O)N(C)C(=O)[C@H]12 | -14% (inactive)
7 | CNc1nc2c(C)cccn2c(=O)c1C=Nc1ccc(OC)cc1 | -1.8% (inactive)
8 | COc1ccc(Cl)cc1C(=O)OCC(=O)NCc1cccs1 | 20.4% (inactive)
9 | Cc1ccc(C2(c3ccc(C)cc3)NC(=O)N(Cc3c(C)noc3C)C2=O)cc1 | 4.4% (inactive)
10 | COc1ccc(C2CC(c3cccs3)=NN2c2nc(C)c(C(C)=O)s2)cc1OC (stereo not drawn) | 87.5% (active)
11 | Cc1ccc(NC(=O)c2cc(-c3ccc(C)o3)nc3ccccc23)nc1 | 71.4% (active)
12 | COc1ccccc1Nc1nnc(SC(C)C(=O)NC2CC2)s1 (stereo not drawn) | 1.8% (inactive)
13 | CC1CCCN(CC(=O)Nc2cc(Cl)ccc2Oc2ccccc2)C1 (stereo not drawn) | 96.4% (active)
14 | CCOc1ccc(NC(=O)CN(C)C(=O)CCSc2ccc(F)cc2)cc1OCC | 14.3% (inactive)
15 | O=C(NCCc1c[nH]c2ccccc12)C1CCN(Cc2ccc(Br)cc2)CC1 | 77% (active)
16 | O=C(NCc1ccccc1)C(c1cccnc1)N(C(=O)c1csnn1)c1ccc(F)cc1 (stereo not drawn) | 12.4% (inactive)
17 | COc1ccccc1C(=O)NCCC(=O)NN1C(=O)NC2(CCCCC2)C1=O | 4% (inactive)
18 | CCc1ccc(-c2cc3c(=O)n(CC(=O)NCCCN4CCN(Cc5ccccc5)CC4)nc(C)n3n2)cc1 | 57.5% (active)
19 | COc1ccc2[nH]c(=O)c(C3c4cc(OC)c(OC)cc4CCN3C(=O)c3ccco3)cc2c1 (stereo not drawn) | -2.2% (inactive)
20 | O=C(CCS(=O)(=O)c1ccccc1)NC1CCCC1 | -1.3% (inactive)
21 | O=S(=O)(NC1CC1)c1ccc(F)c(F)c1 | -10.9% (inactive)
22 | COc1ccccc1NS(=O)(=O)c1ccc(C(=O)N2CCN(c3ccccc3O)CC2)cc1 | 2.1% (inactive)
23 | CC1CC(C)CN(CCOc2cccc3ccccc23)C1 (stereo not drawn) | 7.6% (inactive)
24 | O=S(=O)(NCC1CC1)c1ccc(F)c(Cl)c1 | -8.8% (inactive)
25 | O=C(O)c1cc(S(=O)(=O)N(Cc2ccccc2)c2ccccc2)ccc1Cl | -1% (inactive)

Row | Structure (SMILES) | inhibition
26 | Oc1ccccc1-c1cc(-c2ccc(Cl)cc2)n[nH]1 | 92.9% (active)
27 | COc1ccccc1CC(NC(C)=O)C(=O)NC1CCN(C(=O)Nc2ccccc2Cl)CC1 (stereo not drawn) | 6.8% (inactive)
28 | CCOC(=O)C1=C(C)N(C[C@@H]2CC[C@@H](Cc3ccc(-c4ccccc4)cc3)O2)C(=O)NC1c1ccc([N+](=O)[O-])cc1 (stereo partly drawn) | 1.6% (inactive)
29 | CCOC(=O)[C@]12CCCC=C1N(CCC1=CCCCC1)C(=O)[C@H](CC(=O)NCCCCc1ccccc1)C2 | 11.5% (inactive)
30 | COc1ccc(NC(=O)/C(Cl)=C(/Cl)S(=O)Cc2ccc(C)cc2)cn1 (stereo not drawn) | 103% (active)
31 | CC(C)N1C(=O)c2ccccc2NC(=O)C1C(=O)NCc1cccs1 (stereo not drawn) | 16.2% (inactive)
32 | COc1ccc(NC(=O)C2=CC(c3ccc(OC)c(OC)c3)=NS(=O)(=O)N2C)cc1 | -5.8% (inactive)
33 | C(=C\c1ccccc1)/CSc1nnc(-c2cccnc2)n1Cc1ccco1 | -1% (inactive)
34 | COc1cccc(CN(C)CC(=O)Nc2ccccc2C(=O)Nc2ccccc2)c1 | 8.4% (inactive)
35 | Cc1nc(-c2ccc(Cl)cc2)sc1C1(C)CC(c2ccc(Br)cc2)=NO1 (stereo not drawn) | 56.1% (active)
36 | COc1ccccc1N1CCN(c2ncnc3sc(C)c(-c4ccccc4)c23)CC1 | 57.5% (active)
37 | COc1ccc(CCNCc2c(-c3ccccc3)n(C)c3ccccc23)cc1 | 90.8% (active)
38 | CC1CCCC(C)N1C(=O)CSc1nnnn1C1CCCC1 (stereo not drawn) | -4% (inactive)
39 | CCc1cccc(C)c1NC(=S)N(CCCN1CCN(C)CC1)Cc1cccs1 | -1.6% (inactive)
40 | COC(=O)CCc1sc(Nc2ccc(Br)cc2)nc1-c1ccc(OC)cc1 | 7.1% (inactive)
41 | CCOC(=O)CSc1nc2c(c(=O)n(Cc3ccccc3Cl)c(=O)n2C)n1C | -0.4% (inactive)
42 | CN1CCN(C2=NCCO2)CC1 | -6.4% (inactive)
43 | Cc1cnc(C(=O)OCc2c(C)cc(C(C)(C)C)cc2C)cn1 | 63.8% (active)
44 | CCCCNC(=O)C[C@@H]1C[C@@]2(C(=O)OC)CC(C)(C)CC=C2N(Cc2ccco2)C1=O | -4.4% (inactive)
45 | Cc1nc(C(=O)Nc2ccc(Cl)cc2)sc1C1(C)CC(c2ccccc2)=NO1 (stereo not drawn) | 1.2% (inactive)
46 | COc1ccc(CC(NC(C)=O)C(=O)NC2CCN(C(=O)c3ccc(Cl)cc3)CC2)cc1 (stereo not drawn) | -6.3% (inactive)
47 | Cc1nn(CC(=O)NCCc2ccccc2)c(=O)c2cc3occc3n12 | -1.6% (inactive)
48 | CCC(C(=O)NCc1cccnc1)n1nc(C)c2sc3ccccc3c2c1=O (stereo not drawn) | 5.3% (inactive)
49 | CC(=O)N1CCc2cc(S(=O)(=O)Nc3ccccc3N3CCN(C)CC3)ccc21 | 3.6% (inactive)
50 | COCc1c(C(=O)N/N=C/C2CC=CCC2)nnn1-c1nonc1N (stereo not drawn) | 1.4% (inactive)

Row | Structure (SMILES) | inhibition
51 | CCCS(=O)(=O)N1CCC(CCOc2ccccc2)(C(=O)OCC)CC1 | -2.2% (inactive)
52 | CC1(C(=O)NCc2ccccc2)CSCC(=O)N1CCCN1CCOCC1 (stereo not drawn) | 4.3% (inactive)
53 | Cc1cccc(-c2ncc(CN3CCC(CO)(CCCc4ccccc4)CC3)cn2)c1 | 2.3% (inactive)
54 | CN1CCN(CCCCOc2cccc3ccccc23)CC1 | 24.7% (inactive)
55 | COC(=O)c1ccc(COC(=O)c2cnc(Cl)c(Cl)c2)cc1 | -4.5% (inactive)
56 | CCOC(=O)C1(C)CCCN(C(=O)c2ccc(N(C)C)cc2)C1 (stereo not drawn) | -2.4% (inactive)
57 | C=CCn1c(SCc2csc(C)n2)nc2scc(-c3ccc(C)o3)c2c1=O | 62.3% (active)
58 | O=C(COC(=O)c1ccccc1SCC(=O)N1CCCC1)Nc1ccccc1OC(F)F | -7.8% (inactive)
59 | CC(C)c1ccccc1OCC(O)CN(CC(O)COc1cccc2ccccc12)C(C)C (stereo not drawn) | 73.4% (active)
60 | CCc1cc(C(=O)N(CC)CC(=O)Nc2c(F)cccc2F)sc1C | 18.1% (inactive)
61 | Cc1cccc(C)c1NC(=O)C(Cl)C(=O)c1ccccc1 (stereo not drawn) | 72.7% (active)
62 | CC1CN(C2CCN(C(=O)COc3ccccc3)CC2)CC(C)O1 (stereo not drawn) | -2.5% (inactive)
63 | Cc1cccc(N(C)C(=O)c2cc(S(=O)(=O)N3CCCCC3)c[nH]2)c1 | -3.8% (inactive)
64 | Cn1c(SCc2nc3ccccc3s2)nnc1-c1ccc2c(c1)OCO2 | -6.5% (inactive)
65 | COc1cccc(CN(C)CC2CCCN(CCc3ccc(Cl)cc3)C2)c1OC (stereo not drawn) | 75.1% (active)
66 | COc1ccc(-c2csc(Nc3ccc(O)cc3)n2)cc1 | 67.8% (active)
67 | CC(C)(O)C#Cc1ccc(CN2CCC(CO)(CCc3ccccc3)CC2)cc1 | -3% (inactive)
68 | O=C(CN1C(=O)NC2(CCCCCC2)C1=O)NCc1cccs1 | -5.2% (inactive)
69 | Cc1cccc(N(CC(=O)Nc2ccc(-c3nc4ccc(C)cc4s3)cc2)S(C)(=O)=O)c1 | 68% (active)
70 | CSc1nc2sc3c(c2c(=O)[nH]1)CCc1ccccc1-3 | -6.9% (inactive)
71 | CCCN(CC1CC1)C(=S)NC(=O)c1ccccc1Br | -2.1% (inactive)
72 | Cc1ccc(Nc2cc(=O)n(C3CCCCC3)c(=O)[nH]2)cc1C | -1.1% (inactive)
73 | COc1ccc(C2=NS(=O)(=O)N(C)C(C(=O)N(C)Cc3ccccc3)=C2)cc1 | -1.2% (inactive)
